# Many of the other results were omitted from the sample, so hits are more common in it than they were.
# AmpC detergent – blocks E. coli AmpC beta-lactamase in detergent assay. 0.041% of 370,000 active. AID 485294. Potency, µM (highest dose often 114 µM), for the others: top-dose activity change, negative = inhibition, hits mostly inhibitors. AmpC hydrolysis of nitrocefin, absorbance 480 nm, 0.01% Triton. P00811;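 further: potency means the concentration at half of the fitted maximal effect; 0% = no-compound wells and -100% = no-enzyme wells; nearly all actives have a fitted effect of over 25% in size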
# Target sequence (P00811 whole entry, looked up): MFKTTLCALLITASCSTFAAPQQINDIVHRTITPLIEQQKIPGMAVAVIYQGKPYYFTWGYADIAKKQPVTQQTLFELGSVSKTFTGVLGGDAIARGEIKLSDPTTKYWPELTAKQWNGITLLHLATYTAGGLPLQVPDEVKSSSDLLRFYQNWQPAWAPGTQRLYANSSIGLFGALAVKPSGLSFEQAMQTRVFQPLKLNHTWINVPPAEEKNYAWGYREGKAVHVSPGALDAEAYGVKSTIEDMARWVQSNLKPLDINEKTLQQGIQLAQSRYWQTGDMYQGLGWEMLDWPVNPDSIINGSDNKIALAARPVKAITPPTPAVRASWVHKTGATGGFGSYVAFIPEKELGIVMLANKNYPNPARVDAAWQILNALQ
#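 20 mM phosphate pH 7.0 + 0.01% (detergent screen) or 0.0001% Triton X-100; 5.3 nM AmpC reagent; cpd preinc 15 min RT; nitrocefin (800 uM stock) to start; A480 q20 s × 4 min; Activity was normalised to no-enzyme and no-compound control wells.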
# AMA1-RON2 inh – disrupts binding of P. falciparum AMA1 to RON2; AID 720542; 0.2% of 360,000 active; AlphaScreen AMA1-biotinylated RON2 peptide binding; Potency, µM (top dose mostly 58.2 µM), for inactives: at the top dose activity change, negative = inhibition, most hits filed as inhibitors;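 further: potency means the concentration at half of the fitted maximal effect; 0% = vehicle wells and -100% = peptide control; nearly all actives have a fitted effect of over 45% in size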
#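 AMA1 (3D7) with his tag at 25 nM final met compounds first, then biotinylated RON2 peptide at 25 nM; detection used donor plus acceptor beads, 10 µg/mL apiece, read by AlphaScreen after 30 min at room temperature.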
# AmpC no deterg – AmpC beta-lactamase inhibition without detergent; P00811; AmpC nitrocefin hydrolysis, absorbance 480 nm, 0.0001% Triton; 0.52% of 330,000 active; Potency, µM (doses to about 57.1 µM), for the others: top-dose activity change, negative = inhibition, actives largely listed as inhibitors;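 further: potency means the concentration at half of the fitted maximal effect; plate controls were no compound for no effect and no enzyme for full effect; nearly all actives have a fitted effect of over 20% in size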
#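 20 mM phosphate pH 7.0 + 0.01% (detergent screen) or 0.0001% Triton X-100; 5.3 nM AmpC reagent; cpd preinc 15 min RT; nitrocefin (800 uM stock) to start; A480 q20 s × 4 min; Activity was normalised to no-enzyme and no-compound control wells.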
# SARS PLpro yeast – inhibitors of SARS-CoV papain-like protease in yeast; S. cerevisiae expressing SARS-CoV PLpro, growth rescue; Potency, µM (highest dose often 32.9 µM), for the others: at the top dose activity, positive = growth rescue, hits mostly activators; 0.19% of 330,000 active; AID 485353; calls by dose curve; further: potency means the concentration at half of the fitted maximal effect; 0% is about no effect; nearly all actives have a fitted effect of over 55% in size
# Cycloheximide cs – affects cycloheximide protein synthesis inhibition readout, counter-screen. cell reporter, cycloheximide protein synthesis inhibition counterscreen. AID 2314. 12% of 300,000 active. max response, %; in the data active means max response mostly above about 13%, no sharp cut-off; inactive means mostly below about 14%; further: read at 38.3 µM for the half of the compounds with a filed dose; 0% is about no effect
# Shiga inhibitor – blocks Shiga toxin action in Vero cells; Vero cells, Shiga toxin protein synthesis inhibition reporter; inhibition, % at 38.7 µM; 9.2% of 290,000 active; in the data active means inhibition mostly above about 28%, no sharp cut-off; inactive means mostly below about 43%; further: 0% is about no effect
# Starred values were filed as active, the others as inactive; u = inconclusive; x = not tested or not shown; + = active, no number; [ ] = remark or other dose. Unless noted, the call rests on the fitted dose curve; in most records, active means well fitted curve in the direction sought with a large enough effect; inconclusive means small, poorly fitted or top-dose-only effect, or another doubt; inactive means no such curve, though single readings can be large; an effect the other way counts as inactive or inconclusive.
SMILES,AmpC detergent,AMA1-RON2 inh,AmpC no deterg,SARS PLpro yeast,Cycloheximide cs,Shiga inhibitor
CC(C)Sc1cc(Cl)nc(NC(=O)Nc2ccccc2)n1,-2.0%,-10.0%,-36.2%,-0.9%,29.1*,49.8
COc1cccc(NC(=O)C(=O)c2cn(CC(=O)N3CCCC3)c3ccccc23)c1,-5.0%,-10.7%,84.9%,17.1%,16.7*,29.1*
CCOC(=O)CSc1nnnn1-c1cccc2ccccc12,-4.9%,-17.0%,8.8%,13.1%,-2.3,-1.8
COc1ccc(NC(=O)CC(=O)Nc2ccc(OC)cc2)cc1,x,2.4%,x,x,x,x
O=C1NC(=O)C(=Cc2ccc(SC3CCCCC3)o2)C(=O)N1,-8.3%,-0.3%,-49.9%,3.3%,12.5,50.7*
COc1ccccc1NC(=O)N(C)C[C@@H]1Oc2ncc(Br)cc2C(=O)N([C@H](C)CO)C[C@@H]1C,x,5.7%,x,x,x,x
O=C(CSc1nnc(-c2ccccc2)n1Cc1ccco1)Nc1ccc2c(c1)OCCO2,-2.9%,-6.2%,-39.9%,1.9%,12.9,48.4*
COc1ccc(C2CC(=O)c3cc(-c4nc(-c5ccc(C)cc5)cs4)c(=O)[nH]c3C2)cc1 (centres undefined),18.9%,x,x,x,x,x
O=C(/C=C/c1nc2ccccc2s1)N1CCCCCC1,2.9%,-13.9%,-2.6%,-0.7%,35.4*,52.6*
CCOc1ccc(S(=O)(=O)NNC(=O)c2cc3ccccc3o2)cc1,2.2%,-9.2%,-19.0%,-0.9%,1.0,-8.1
COc1ccc(NC(=O)C2Cc3ccccc3O/C2=N\O)cc1 (centres undefined),-2.0%,5.1%,-14.3%,0.2%,50.9*,113.5*
Cc1ccccc1Cn1ccc(NC(=O)c2cnn3cccnc23)n1,u,-5.3%,-4.9%,-5.7%,18.8,14.7
NC(=O)COc1ccc(-c2noc(COc3ccc(Cl)cc3)n2)cc1,-13.4%,x,x,x,x,x
CN(CC(=O)N1CCCCCC1)S(=O)(=O)c1ccc(Br)s1,2.4%,1.9%,x,x,32.6*,80.4*
CC(C)(C)C#CC(CCc1ccccc1)OS(N)(=O)=O (centres undefined),1.2%,x,7.8%,-2.5%,11.6*,20.8
CN1CCN(CC(=O)N(C)c2nc(-c3ccccc3)cs2)CC1,-10.0%,12.9%,0.9%,-4.3%,60.6*,60.4*
Cc1ccc2oc(C(=O)Nc3nnc(C)s3)c(C)c2c1,-1.7%,13.1%,-8.7%,0.8%,17.4*,49.9
O=C(CSc1nnc2ccccn12)Nc1nsc(-c2ccccc2)n1,-14.8%,-2.2%,-11.0%,3.0%,18.5*,20.9
Cc1cc(NC(=O)c2ccccc2F)n(-c2nc3ccccc3[nH]2)n1,-9.2%,73.0%,-30.8%,1.9%,16.4,67.5
CCN(CC)CCCN1C(=O)CSC1c1ccc2c(c1)OCO2 (centres undefined),2.2%,0.0%,-12.5%,7.0%,2.4,-12.8
CC(C)Oc1cccc(C(=O)NC(=S)Nc2ccccc2)c1,-10.6%,30.5%,-33.8%,-32.8%,93.6*,119.7*
Cn1c(CO)c(-c2ccccc2)c2cc([N+](=O)[O-])ccc21,u,-10.4%,-31.9%,-9.4%,-2.5,-20.0
COC(=O)c1cc(NC(=O)C2COc3ccccc3O2)cc(C(=O)OC)c1 (centres undefined),2.6%,10.1%,0.224µM*,-6.0%,-1.2,17.3
O=c1[nH]nc(CNc2ccc(OC(F)(F)F)cc2)c2ccccc12,u,-1.8%,-35.0%,-22.3%,21.5,27.9
Nc1cc(C(=O)N/N=C/c2cccc([N+](=O)[O-])c2)n[nH]c1=O,5.1%,13.9%,-24.0%,1.2%,-1.9,-1.4
SMILES,AmpC detergent,AMA1-RON2 inh,AmpC no deterg,SARS PLpro yeast,Cycloheximide cs,Shiga inhibitor
Cc1ccc(OC(=O)CN2C(=O)c3ccccc3C2=O)cc1C,2.1%,-0.1%,-11.4%,0.1%,-4.8,3.9
O=C(N/N=C/c1cnc(N2CCOCC2)s1)c1ccccc1,-7.7%,3.2%,-6.7%,2.1%,19.8*,37.5
CN(Cc1ccco1)C(=O)c1c[nH]c2ccc(S(=O)(=O)Nc3ccc4c(c3)OCCO4)cc2c1=O,u,-9.0%,-52.5%,7.0%,18.3*,-18.9
Cc1ccc(NC(=S)Nc2ccc3nc(-c4ccccn4)c(-c4ccccn4)nc3c2)cc1C,u,-5.2%,-11.0%,u,16.2*,39.8
O=C1CCCC2=C1C(c1cccs1)Nc1ccc3ncccc3c12 (centres undefined),4.1%,-1.6%,-40.1%,0.3%,-5.5,19.0
CC1CCC/C(=C(\C#N)c2nc(-c3cc4ccccc4oc3=O)cs2)C1 (centres undefined),-8.4%,8.3%[2.32 µM],-32.2%,5.4%,51.0*,89.0*
COc1ccc(CN2C3CCCC2CC(NC(=O)Nc2ccccc2C)C3)cc1 (centres undefined),u,2.9%,-22.8%,7.8%,1.3,-2.4

# High-throughput results from PubChem.
